Most compounds without a hit are left out; they make up all but 20% or so of the library.
CHX counter: counter-screen hit for Shiga toxin inhibitors, cycloheximide; cell reporter, cycloheximide protein synthesis inhibition counterscreen; max response, %; 300,000 tested, 12% active; AID 2314; in the data active = max response mostly above about 13%, no sharp cut-off; inactive = mostly below about 14%; also: read at 38.3 µM for the half of the compounds with a filed dose; 0% is about no effect
Pf growth 48h: P. falciparum growth inhibition at 48 hours (one generation) | Potency, µM (highest dose often 28.7 µM), for the others: at the top dose activity change, negative = inhibition, usual class: inhibitors | P. falciparum luciferase growth in erythrocytes, 48 h | 310,000 tested, 5.9% active | AID 504832; also: potency is read from the fitted curve at half-maximal effect; % is scaled to controls: 0 for no effect and ±100 for the full control effect
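A one-generation exposure of luciferase-tagged malaria parasites in RPMI 1640/Albumax erythrocyte culture, 37 C and 5% CO2. Inhibition is inferred from decreased luminescence after adding detection reagent.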
HCMV antiviral: inhibitors of human cytomegalovirus; AID 1259415; activity change, negative = inhibition, % at 57.5 µM; 410,000 tested, 4.5% active; HFF cells, HCMV-luciferase reporter, 72 h; active compounds read low; in the data active = activity change below about -60%; inconclusive = no clear call, values can overlap the other calls; inactive = above about -39%; also: % is scaled to controls: 0 for no effect and ±100 for the full control effect
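Two compound doses tested in HFFs infected with HCMV-luciferase, MOI 1 PFU/cell, 72 h at 37C. Lysate luminescence read with OneGlo; data normalized against buffer-only and 10uM Salinomycin inhibitor controls.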
Shiga toxin inh: inhibitors of Shiga toxin in Vero cells. Vero cells, Shiga toxin protein synthesis inhibition reporter. inhibition, % at 38.7 µM. 290,000 tested, 9.2% active. AID 2315; in the data active = inhibition mostly above about 28%, no sharp cut-off; inactive = mostly below about 43%; also: 0% is about no effect
Pf growth 96h: P. falciparum growth inhibition at 96 hour, primary screen for plastid delayed-death inhibitors; P. falciparum luciferase reporter growth, 96 h; Potency, µM (titrated, usually from 28.7 µM), inactives show top-dose activity change, negative = inhibition, most hits filed as inhibitors; 320,000 tested, 6.9% active; AID 504834; also: potency is read from the fitted curve at half-maximal effect; % is scaled to controls: 0 for no effect and ±100 for the full control effect
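P. falciparum expressing integrated firefly luciferase, in erythrocytes at 2% hematocrit, 0.05% parasitemia, incubated with compounds 96 h at 37 C, 5% CO2. Growth inhibition read as loss of luminescence; two-generation exposure targets delayed-death apicoplast inhibitors.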
Starred values were filed as active, the others as inactive. Unless noted, calls follow the shape of the dose curve; as a rule, active = well fitted inhibition curve with a large enough effect; inconclusive = small, poorly fitted or top-dose-only effect, or another doubt; inactive = no such curve, though single readings can be large or run the other way.

Results for CNCc1cc2ccc(C)cc2[nH]c1=O ?
CHX counter: -6; Pf growth 48h: 1%; HCMV antiviral: 40; Shiga toxin inh: -18; Pf growth 96h: 19%

Results for Cc1ccc(C)c(NC(=O)CNC(=O)N2CC(=O)Nc3ccccc32)c1 ?
CHX counter: -3; Pf growth 48h: 32%; HCMV antiviral: -3; Shiga toxin inh: 14; Pf growth 96h: 40%

Results for CCOc1nc(C)ccc1-c1noc(-c2ccccc2OC)n1 ?
CHX counter: 24*; Pf growth 48h: 79%; HCMV antiviral: 55; Shiga toxin inh: 39; Pf growth 96h: 0%

How did Nc1ncc([N+](=O)[O-])c(N2CCCCCC2)n1 do in these assays?
CHX counter: -6; Pf growth 48h: -6%; HCMV antiviral: -75*; Shiga toxin inh: -13; Pf growth 96h: -2%

How did Cc1ccc2nc(N3CC(C)OC(C)C3)nc(-c3ccccc3)c2c1 (centres undefined) do in these assays?
CHX counter: 0; Pf growth 48h: inconclusive; HCMV antiviral: 8; Shiga toxin inh: -6; Pf growth 96h: inconclusive

Results for CCc1ccc2nc(N3CCC(C(=O)O)CC3)sc2c1 ?
HCMV antiviral: -30

Results for COc1cc(CCCN2CCNC[C@@H]2Cc2ccccc2)cc(OC)c1OC ?
Pf growth 48h: inconclusive; HCMV antiviral: -7; Pf growth 96h: 45%

What do the screens show for `O=C(COC(=O)CCc1ccc(S(=O)(=O)N2CCOCC2)cc1)NC(=O)NC1CCCCC1`?
CHX counter: -2; Pf growth 48h: 8%; HCMV antiviral: -24; Shiga toxin inh: -9; Pf growth 96h: 4%

How did O=C(O)C(O)C(O)c1nc2ccccc2[nH]1 (centres undefined) do in these assays?
CHX counter: -3; Pf growth 48h: 1%; HCMV antiviral: -7; Shiga toxin inh: -6; Pf growth 96h: 42%

What do the screens show for `Cc1ncc(CO)c(/C=N/NC(=O)c2cc(O)c(O)c(O)c2)c1O`?
CHX counter: -5; Pf growth 48h: 2.6µM*; Shiga toxin inh: 2; Pf growth 96h: inconclusive

Results for CC(C)(C)OC(=O)N1CCCC(C(=O)Nc2ccc(C(=O)NC3CC3)cc2)C1 (centres undefined) ?
HCMV antiviral: 3

Results for CC(=O)c1cccc(NC(=O)N2CCCCCC2)c1 ?
CHX counter: 5; Pf growth 48h: 8%; HCMV antiviral: 22; Shiga toxin inh: 14; Pf growth 96h: -3%

What do the screens show for `COc1cccc(NC(=O)CSc2nc(=O)n(Cc3ccncc3)c3c2CCCC3)c1`?
Pf growth 48h: -14%; HCMV antiviral: -85*; Pf growth 96h: -26%

How did O=C(O)CCC(=O)NNc1ncnc2ccccc12 do in these assays?
CHX counter: 46*; Pf growth 48h: 23%; HCMV antiviral: 20; Shiga toxin inh: 73*; Pf growth 96h: 16%

How did Cc1[nH]c2ccccc2c1CCNC(=O)c1ccc2c(c1[N+](=O)[O-])C(=O)c1ccccc1C2=O do in these assays?
CHX counter: 3; Pf growth 48h: inconclusive; HCMV antiviral: -75*; Shiga toxin inh: 20; Pf growth 96h: inconclusive

Results for Cc1ccc(-c2nn3c(-c4ccco4)nnc3c3ccccc23)cc1S(=O)(=O)NCC1CCCO1 (centres undefined) ?
CHX counter: -3; Pf growth 48h: inconclusive; HCMV antiviral: -35; Shiga toxin inh: 9; Pf growth 96h: -24%

What do the screens show for `COc1cc2c(cc1OC)CN(CC(=O)Nc1ccc(F)cc1)C(C(=O)O)C2` (centres undefined)?
CHX counter: -1; Pf growth 48h: 3%; HCMV antiviral: -18; Shiga toxin inh: 0; Pf growth 96h: 0%

Results for N#C/C(=C\c1ccc2c(c1)OCCO2)C(=O)Nc1ccc(C(=O)O)cc1 ?
CHX counter: 78*; Pf growth 48h: 8%; HCMV antiviral: 36; Shiga toxin inh: 113*; Pf growth 96h: 47%

What do the screens show for `Cc1cccc(N2CCN(C(=O)C3CCC(=O)N(C4CC4)C3)CC2)c1C` (centres undefined)?
CHX counter: 9; Pf growth 48h: 6%; HCMV antiviral: 0; Shiga toxin inh: 8; Pf growth 96h: -16%

What do the screens show for `O=C(CN1CCCC1=O)NC1CCCc2c1cnn2-c1cc(F)cc(F)c1` (centres undefined)?
CHX counter: 22*; Pf growth 48h: -3%; HCMV antiviral: inconclusive; Shiga toxin inh: 26; Pf growth 96h: 26%

What do the screens show for `CC(=O)c1cc(C(=O)c2ccccc2)sc1Nc1ccccc1`?
CHX counter: 48*; Pf growth 48h: 42%; HCMV antiviral: 44; Shiga toxin inh: 61*; Pf growth 96h: 39%

What do the screens show for `COc1ccc(S(=O)(=O)N2CCCCC2c2cc(C(=O)NCc3cccnc3)no2)cc1` (centres undefined)?
HCMV antiviral: 4

Results for CS(=O)(=O)c1ccc(Nc2cc3c(cn2)cc(-c2ccccc2)n3Cc2ccccc2)cc1 ?
HCMV antiviral: -28

Results for O=C(Nc1nc2ccccc2[nH]1)c1ccccc1[N+](=O)[O-] ?
CHX counter: 35*; Pf growth 48h: 145%; HCMV antiviral: 30; Shiga toxin inh: 51*; Pf growth 96h: 65%

Results for N#Cc1ccc(-c2csc(NC(=O)/C=C/c3cccs3)n2)cc1 ?
CHX counter: -4; Pf growth 48h: inconclusive; HCMV antiviral: inconclusive; Shiga toxin inh: -2; Pf growth 96h: 10µM*

How did COc1ccc(C(=O)NC(=S)Nc2ccc(CN3CCOCC3)cc2)cc1Br do in these assays?
CHX counter: -1; Pf growth 48h: inconclusive; HCMV antiviral: -64*; Shiga toxin inh: -5; Pf growth 96h: inconclusive

How did CCOC(=O)N1CCN(c2ccc(N3C(=O)CCCC3=O)cc2[N+](=O)[O-])CC1 do in these assays?
CHX counter: -5; Pf growth 48h: -16%; HCMV antiviral: 13; Shiga toxin inh: -14; Pf growth 96h: -14%

Results for O=c1c(-c2ccc(O)cc2)coc2cc(O)cc(O)c12 ?
CHX counter: 31*; Pf growth 48h: 121%; HCMV antiviral: 72; Shiga toxin inh: 112*; Pf growth 96h: 178%

How did CCN(c1ccccc1)S(=O)(=O)c1ccc(C(=O)N(C)CCc2ccc(OC)c(OC)c2)cc1 do in these assays?
CHX counter: -6; Pf growth 48h: inconclusive; HCMV antiviral: -17; Shiga toxin inh: -8; Pf growth 96h: inconclusive

How did O=C(Nc1ccc2c(c1)OCCO2)c1ccc(Br)c(S(=O)(=O)N2CCOCC2)c1 do in these assays?
CHX counter: 32*; Pf growth 48h: 2.3µM*; HCMV antiviral: -37; Shiga toxin inh: 52*; Pf growth 96h: -20%

How did COc1ccccc1OCC(=O)NCC1CCCN(C(=O)c2ccccc2C(C)=O)C1 (centres undefined) do in these assays?
CHX counter: -1; Pf growth 48h: 6%; HCMV antiviral: -33; Shiga toxin inh: 5; Pf growth 96h: 17µM*

What do the screens show for `COc1cccc(-c2nc(CSCC(=O)NCCc3ccc(Cl)cc3)c(C)o2)c1`?
HCMV antiviral: -31

How did Cc1cccn2c(=O)c(/C=C(\C#N)c3nc4ccccc4n3C)c(Oc3ccc(Cl)cc3)nc12 do in these assays?
HCMV antiviral: -2

Screening data (PubChem BioAssay)
